The record followed here is PubChem BioAssay (EPA / NIEHS).

SMILES strings stand for the structures. “And” between values parts separate entries of the source, which are not always exact repeats. Equal entries are not always repeated. Some structures have more than one record in an assay (separate samples or runs), and their calls can disagree. The source made the active and inactive calls. Rule for the calls: active = hit-call score of the fitted dose curve at least 0.9, where 1 is the maximum; inactive = score below 0.9.

Read-out in this assay: Plasminogen activator inhibitor-1 (PAI1), SERPINE1 (gene 5054)
The assay can be described thus: BSK_BE3C_PAI1: BioMAP Diversity Plus: BE3C Assay for Plasminogen activator inhibitor-1 (PAI1) Biomarker Activity (AID 2283037). The following applies: primary human bronchial epithelial cells; actives raise or lower the signal. How it is done: BSK_BE3C is a cell-based, multiplexed-readout assay that uses bronchial epithelial cell, a human lung primary cell, with measurements taken at 24 hours after chemical dosing in a 96-well plate.BSK_BE3C_PAI1 is an assay component measured in the BSK_BE3C assay. It measures PAI-1 antibody related to regulation of gene expression using ELISA technology.Data from the assay component BSK_BE3C_PAI1 was analyzed into 1 assay endpoint. This assay endpoint, BSK_BE3C_PAI1, was analyzed with bidirectional fitting relative to DMSO as the negative control and baseline of activity. Using a type of binding reporter, gain or loss-of-signal activity can be used to understand changes in the signaling as they relate to the gene SERPINE1. Furthermore, this assay endpoint can be referred to as a primary readout, because this assay has produced multiple assay endpoints where this one serves a signaling function. To generalize the intended target to other relatable targets, this assay endpoint is annotated to the cytokine intended target family, where the subfamily is plasmogen activator inhibitor.
The levels of cell surface (or secreted, indicated by the prefix "s") biomarker endpoints were measured by ELISA. Overt cytotoxicity to cells in confluent adherent cultures (all systems other than the BT system) was assessed by measuring total protein levels using sulforhodamine B (SRB) staining in parallel cultures at the time of biomarker measurements, indicated as SRB endpoints. For proliferation assays for adherent cell types, individual cell types are cultured at sub-confluence and relative cell numbers quantified by SRB staining at time points optimized for each system (48 h: 3C and CASM3C systems; 72 h: BT and HDF3CGF systems; 96 h: SAg system). SRB was performed by staining cells with 0.1% SRB after fixation with 10% TCA and reading wells at 560 nm.Viability and proliferation of PBMC (T cells) was quantified by Alamar Blue reduction for the SAg and BT systems. For PBMC viability (referred to as PBMC Cytotoxicity within the assay endpoint names), cells were plated (75,000/well in a 96-well plate) and then chemical samples added for 1 h before addition of activators, SEB and TSST-1 (20 ng/mL final concentration each). Cells were incubated for 90 h. Then, Alamar Blue (20 uL/well) (Invitrogen, Cat DAL1100) was added for 6 h, and the plates were read with a fluorescence microplate reader at 546/580 nm (excitation/emission). For PBMC proliferation, cells were plated and activated as above but incubated for only 16 h prior to addition of Alamar Blue. Plates were read after 6 h.
As to `COP(=O)(NC(C)=O)SC` (stereo not given), the result was inactive.

In the case of `N#CSCSC#N`, the outcome was inactive.

The AC50 is the midpoint of the concentration-response curve, whichever way the signal moves. Consider `CN(C)[C@@H]1C(=O)C(C(N)=O)=C(O)[C@@]2(O)C(=O)C3=C(O)c4c(O)cccc4[C@@](C)(O)[C@H]3[C@H](O)[C@@H]12`, for which the half-maximal activity concentration (AC50) is 3.97 µM (active) and the result was inactive.

Take `COc1ccc(C(=CC(=O)N2CCOCC2)c2ccc(Cl)cc2)cc1OC`: the outcome was inactive.

For `Nc1nc(N)nc(NC2CC2)n1`, the result was inactive.

For the compound `CC[C@H](C)[C@H]1O[C@]2(C=C[C@@H]1C)C[C@@H]1C[C@@H](C/C=C(\C)[C@@H](O[C@H]3C[C@H](OC)[C@@H](O[C@H]4C[C@H](OC)[C@@H](NC)[C@H](C)O4)[C@H](C)O3)[C@@H](C)/C=C/C=C3\CO[C@@H]4[C@H](O)C(C)=C[C@@H](C(=O)O1)[C@]34O)O2`, the half-maximal activity concentration (AC50) is 6.98 µM (active).

`CCOC(=O)CC(SP(=O)(OC)OC)C(=O)OCC` (stereo not given): the result was inactive.

Take `CSC1=N[C@@](C)(c2ccccc2)C(=O)N1Nc1ccccc1`: the result was inactive.

In the case of `CCc1cccc(C)c1N(C(=O)CCl)C(C)COC` (stereo not given), the result was inactive.

With `O=C(O)c1cc(Oc2ccc(C(F)(F)F)cc2Cl)ccc1[N+](=O)[O-]`, the outcome was inactive.

`CCNc1nc(Cl)nc(NC(C)(C)C#N)n1`: the result was inactive.

Turning to `CON=C(C(=O)OC)c1ccccc1CON=C(C)c1cccc(C(F)(F)F)c1`, the half-maximal activity concentration (AC50) is 8.79 µM (active).

`CCCOCC(=Nc1ccc(Cl)cc1C(F)(F)F)n1ccnc1`: the AC50 was 30.9 µM (active).

Turning to `CCC(CC)Nc1c([N+](=O)[O-])cc(C)c(C)c1[N+](=O)[O-]`, the result was inactive.

For `CC1=NNC(=O)N(/N=C/c2cccnc2)C1`, the result was inactive.

Turning to `CNC(=O)ON=C(C)SC`, the outcome was inactive.

For the compound `COc1cc(OC)nc(Sc2cccc(Cl)c2C(=O)O)n1`, the outcome was inactive.

For `CCCCOC(=O)c1ccccc1C(=O)O`, the outcome was inactive.

Take `CCOP(=S)(OCC)OC(Cl)C(Cl)(Cl)Cl` (stereo not given): the result was inactive.

In the case of `CC(C1CC1)C(O)(Cn1cncn1)c1ccc(Cl)cc1` (stereo not given), the result was inactive.

With `CCOP(=O)(OCC)Oc1cc(C)nc(C(C)C)n1`, the outcome was inactive.

With `Cc1cc(C2CC2)nc(Nc2ccccc2)n1`, the result was inactive.

In the case of `CCc1cccc(CC)c1N(COC)C(=O)CCl`, the outcome was inactive.

Turning to `CN(C)NC(=O)CCC(=O)O`, the outcome was inactive.

Regarding `CNC(=O)Oc1cccc2c1OC(C)(C)O2`, the result was inactive.

Consider `COc1cccc(C(=O)NN(C(=O)c2cc(C)cc(C)c2)C(C)(C)C)c1C`, for which the outcome was inactive.

Consider `COP(=O)(OC)SCn1c(=O)oc2cc(Cl)cnc21`, for which the outcome was inactive.

Regarding `CCCCN(CC)c1c([N+](=O)[O-])cc(C(F)(F)F)cc1[N+](=O)[O-]`, the result was inactive.

`CCCSP(=O)(OCC)Oc1ccc(Br)cc1Cl` (stereo not given): the outcome was inactive.

`C#CC(C)(C)NC(=O)c1cc(Cl)cc(Cl)c1`: the result was inactive.

Turning to `CC(C)N(C(=O)SCC(Cl)=C(Cl)Cl)C(C)C`, the result was inactive.

Consider `COP(=O)(OC)OC(Br)C(Cl)(Cl)Br` (stereo not given), for which the AC50 was 27.9 µM (active).

Turning to `CCCOc1nn(C(=O)NS(=O)(=O)c2ccccc2C(=O)OC)c(=O)n1C`, the outcome was inactive.

For the compound `O=[N+]([O-])c1cc(C(F)(F)F)c(Cl)c([N+](=O)[O-])c1Nc1ncc(C(F)(F)F)cc1Cl`, the concentration at half-maximal activity (AC50) was 7.78 µM (active) and 8.98 µM (active).

In the case of `CCOP(=S)(OCC)SCCSCC`, the outcome was inactive.

As for `C#CCC1=C(C)C(OC(=O)C2C(C=C(C)C)C2(C)C)CC1=O` (stereo not given), the result was inactive.

Consider `CCCCSP(=O)(SCCCC)SCCCC`, for which the outcome was inactive.

On to `CNc1cnn(-c2cccc(C(F)(F)F)c2)c(=O)c1Cl`, for which the outcome was inactive.

Consider `CSc1nnc(C(C)(C)C)c(=O)n1N`, for which the outcome was inactive.
